Compounds with a hit are over-represented: about 2.2% of the library has one in this group of screens.
HGIII-sPLA2 inh – Blocks human group III sPLA2 activity; 370,000 tested, 0.56% active; inhibition, % at 12.2 µM; Q9NZ20; QFRET BODIPY PC-A2 liposome hydrolysis, fluorescence;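 active = inhibition above mean plus 3 SD of compounds lying within the high and low control bounds, cut at about 19% in these data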;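 note: 0% = median of test compound wells and 100% = no enzyme DMSO wells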
Target sequence (Q9NZ20 whole entry, looked up): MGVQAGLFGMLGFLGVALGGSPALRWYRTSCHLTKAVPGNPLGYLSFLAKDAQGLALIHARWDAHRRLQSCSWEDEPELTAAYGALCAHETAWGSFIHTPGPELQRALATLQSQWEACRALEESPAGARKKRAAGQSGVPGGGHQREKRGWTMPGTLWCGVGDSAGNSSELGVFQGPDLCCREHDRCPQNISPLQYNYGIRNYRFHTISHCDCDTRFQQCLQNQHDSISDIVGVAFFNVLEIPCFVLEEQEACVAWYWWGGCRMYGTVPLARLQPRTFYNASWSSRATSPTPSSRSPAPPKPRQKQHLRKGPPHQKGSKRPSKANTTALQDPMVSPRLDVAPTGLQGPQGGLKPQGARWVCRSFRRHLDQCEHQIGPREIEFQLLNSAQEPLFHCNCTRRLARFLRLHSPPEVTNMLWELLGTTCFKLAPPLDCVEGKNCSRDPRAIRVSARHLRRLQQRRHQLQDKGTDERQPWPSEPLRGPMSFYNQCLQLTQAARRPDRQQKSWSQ
Efflux pump mplx – inhibitors of Candida antifungal efflux pumps expressed in yeast; S. cerevisiae Candida pump triplex, Nile Red efflux; inhibition, % at 10 µM; 330,000 tested, 0.44% active;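 active = plate passing quality check with inhibition over a set limit, or well fluorescence over plate mean plus 4 SD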;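 note: Nile Red retained in pooled yeast measured as flow cytometry median fluorescence; 0% = buffer negative control and 100% = Enniatin B positive control; higher means more Nile Red kept so more efflux inhibition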
SKN-1 inh – C. elegans SKN-1 inhibition; C. elegans VP596 Pgst-4::GFP/RFP ratio, acrylamide-induced, 24 h; inhibition, % at 21.8 µM; 360,000 tested, 0.49% active; AID 624304;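 active = interference check ratio from 0.5 to 1.5 plus GFP to RFP signal ratio inhibition reaching or exceeding a fixed threshold, cut at about 30% in these data, passing the limit was not always enough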
SUMO Mot1 rescue – blocks SUMOylation pathway, rescuing yeast Mot1-301 growth. growth rescue, % at 18.8 µM. S. cerevisiae Mot1-301 growth rescue, ATP luminescence, 38.5C; percent above DMSO median, 100 means doubled. 320,000 tested, 1% active;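 active = every valid replicate shows activation above 250% relative to neutral control wells; inactive = the rest, any valid replicate at or below 250%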;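 note: OY570 slx delta 5 strain wells were the positive control but not used for scaling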
Active calls of the source: *; / = not tested or not shown.

SMILES	HGIII-sPLA2 inh	Efflux pump mplx	SKN-1 inh	SUMO Mot1 rescue
CC1CCCN(CCCNS(=O)(=O)c2cc3c(cc2Br)CCN3C(=O)C2CC2)C1 (centres undefined)	1	/	/	/
O=C(Cc1cccs1)N/N=C/c1ccccc1	7	0	-9	3
CN1CCCCC(NC(=O)CSc2ccccc2)C1=O (centres undefined)	4	/	/	/
Cc1ccccc1CSCC(=O)Nc1ccccc1F	3	1	0	-11
CCOC(=O)c1cnc(-c2ccccc2)[nH]c1=O	5	0	-16	320*
Clc1ccc(-c2cn3ccccc3n2)cc1	-1	0	16	-4
COC(=O)c1c(C)[nH]c(O)c1C=Nc1ccc(C#N)cc1	3	0	46*	/
COc1ccc(CCNC(=O)c2cc3c(cc2Cl)N2CCCCCC2=NS3(=O)=O)cc1	3	0	8	-19
O=C(CC(=O)N/N=C/c1c(Cl)cccc1Cl)NCc1cccnc1	-6	0	15	-10
Nn1c(COc2ccccc2F)nnc1SCC(=O)NCC1CCCO1 (centres undefined)	-3	/	18	/
COc1cc(/C=C(\C#N)c2nc3ccccc3[nH]2)cc(Br)c1OCc1ccccc1	-7	0	5	487*
Cc1ccc(CN2CCN(/N=C/c3ccc(C(F)(F)F)cc3)CC2)c(C)c1	-3	1	5	326*
CC(=O)NC(Cc1ccc(F)cc1)C(=O)N1CCN(C(=O)NCc2ccccc2)CC1 (centres undefined)	6	0	49*	7
O=C(NCCc1ccccc1)c1cccc([N+](=O)[O-])c1	-2	0	-1	514*
CC(C)NC(=O)NC1CCN(CC(=O)Nc2ccc3c(c2)OCCO3)CC1	4	/	/	/
O=C(O)CCC(=O)N1N=C(c2ccccc2)CC1c1ccc2c(c1)OCO2 (centres undefined)	1	0	9	6
CCNC(=S)Nc1ccc(Oc2ccccc2)cc1	4	0	5	/
COc1ccc(S(=O)(=O)Nc2cc3c4c(c2)CCN4C(=O)CC3)cc1	2	0	16	-8
Fc1ccc(-n2nnc(-c3nccs3)n2)cc1	-1	0	71*	6
COC(=O)CN1C(=S)N(Cc2ccccc2)C(=O)C1CC(=O)Nc1ccc(Br)cc1 (centres undefined)	-27	0	39*	-3
COC(=O)c1cc2c(c3c4cc(OC)ccc4n(S(=O)(=O)c4ccc(OC)cc4)c13)C(=O)N(Cc1ccccc1OC)C2	2	/	/	/
COCCN=c1scc(-c2ccco2)n1/N=C/c1ccc(O)c(O)c1O	13	1	8	-9
Cn1cc(CC(=O)Nc2ccc(Nc3cccnc3)c(Br)c2)c2ccccc21	-48	/	/	/
CCCCCCCCN1C(=O)[C@@H](CC(=O)NCCCN2CCCC2=O)C[C@@]2(C(=O)OC)C1=C[C@H](C1CCCC1)O[C@@H]2C	0	/	/	/
CC(C)Cc1nnc(NC(=O)C2CSC3(C)CCC(=O)N23)s1 (centres undefined)	-2	0	8	-7
SMILES	HGIII-sPLA2 inh	Efflux pump mplx	SKN-1 inh	SUMO Mot1 rescue
CC(C)(C)CC(=O)N1CCN(c2ccc(S(=O)(=O)N3CCOCC3)cc2[N+](=O)[O-])CC1	9	0	-8	-4
Cc1c(O[C@@H]2O[C@H](CO)[C@@H](O)[C@H](O)[C@H]2O)c(CO)c(O[C@@H]2O[C@H](CO)[C@@H](O)[C@H](O)[C@H]2O)c2c1O[C@@H](c1ccccc1)C[C@@H]2O	0	0	11	-14
O=C(C1COc2ccccc2O1)N1CCN(c2nc3ccc([N+](=O)[O-])cc3s2)CC1 (centres undefined)	-1	0	-2	535*
CCCCOC(=O)c1ccc(NC(=O)/C=C/c2cccs2)cc1	-27	1	37*	2
C[C@@H]1C=C[C@](Cc2ccccc2)(C(=O)NCC2CC2)N1C(=O)c1ccccc1	1	0	35*	70
Cc1ccc(CSc2ncnc3ccccc23)cc1	10	1	12	-14
CC(C)(C)N=C1NN=C(c2ccc(Cl)cc2)CS1	2	0	51*	24
COC(=O)c1ccccc1Oc1ccc(NC(=O)c2ccco2)cc1	-3	0	1	7
Clc1ccccc1-c1ccc2ncnc(NCc3ccc4c(c3)OCO4)c2c1	-26	0	15	629*
COC(=O)c1cccc(N(C(=O)c2cnccn2)C(C(=O)NCc2ccccc2)c2ccco2)c1 (centres undefined)	-8	0	5	322*
Clc1ccc(OCc2nc(-c3ccncc3)no2)c(Br)c1	-3	0	51*	35
NC(=O)c1ncc(C(F)(F)F)cc1Oc1cccc(C(F)(F)F)c1	6	0	-22	309*
Cc1nc(Oc2ccccc2)c2oc3ccccc3c2n1	-2	0	38*	-12
O=C(NCc1ccco1)C1CCCN(c2ncccn2)C1 (centres undefined)	3	/	/	/
